FUS yeast rescue – rescues growth of FUS-expressing yeast; AID 1347120; Potency, µM (series often up to 76.6 µM), actives largely listed as activators; S. cerevisiae FUS-expressing, growth rescue, OD600, 24 h; 0.24% of 390,000 active;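 also: potency is read from the fitted curve at half-maximal effect; plate controls were DMSO vehicle for no effect and reference control for full effect; nearly all actives have a fitted effect of over 55% in size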
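Absorbance at 600 nm, taken 24hr after compound addition, measured rescue of FUS-yeast growth at 30C. Induction used 2% galactose with seeding at OD 0.005. Controls: CP55940 from 92uM final, DMSO only.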
PTHR1 agonist – PTHR1 (human) receptor agonism | 0.075% of 410,000 active | HEK293 GP2 PTHR1 cells, GloSensor cAMP luminescence, 1 h | Q03431 | Potency, µM (series often up to 115 µM), inactives show top-dose activation, usual class: activators; also: potency is read from the fitted curve at half-maximal effect; nearly all actives have a fitted effect of over 55% in size
Target sequence (Q03431 whole entry, looked up): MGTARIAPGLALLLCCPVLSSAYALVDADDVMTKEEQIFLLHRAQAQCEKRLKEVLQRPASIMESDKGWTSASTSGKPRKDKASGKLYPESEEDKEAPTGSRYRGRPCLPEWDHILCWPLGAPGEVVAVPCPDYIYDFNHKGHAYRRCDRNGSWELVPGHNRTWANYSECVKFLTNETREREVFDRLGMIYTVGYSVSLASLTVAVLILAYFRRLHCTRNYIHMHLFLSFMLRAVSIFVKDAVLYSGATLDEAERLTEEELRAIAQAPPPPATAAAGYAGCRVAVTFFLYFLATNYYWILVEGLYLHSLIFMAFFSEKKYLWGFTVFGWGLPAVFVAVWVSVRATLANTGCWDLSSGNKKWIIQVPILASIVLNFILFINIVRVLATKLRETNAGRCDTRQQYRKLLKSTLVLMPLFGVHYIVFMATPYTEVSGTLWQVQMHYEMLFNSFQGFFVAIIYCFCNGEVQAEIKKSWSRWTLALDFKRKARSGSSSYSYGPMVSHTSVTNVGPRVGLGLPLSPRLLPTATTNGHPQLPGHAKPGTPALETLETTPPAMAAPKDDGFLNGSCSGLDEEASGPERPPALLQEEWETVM
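HEK-293-derived GP2 cells expressing PTHR1 and a GloSensor cAMP reporter, 3,000/well, plated overnight, given luciferin plus IBMX (each 0.5 mM as added) for 1 h at 37 °C, then compound for 1 h at 37 °C. Luminescence was read after 15 min at room temperature.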
TDP-43 yeast inh – rescues yeast growth from TDP-43 toxicity; TDP-43 expressing yeast growth rescue, BacTiter-Glo, 24 h; AID 652104; Potency, µM (highest dose often 46.1 µM), inactives show at the top dose growth rescue (activation), actives largely listed as activators; 1.8% of 410,000 active; also: potency is read from the fitted curve at half-maximal effect; % of control where 0% means no effect; nearly all actives have a fitted effect of over 50% in size
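Yeast expressing TDP-43 (pregrown in raffinose, seeded at OD600=0.02 in galactose medium) exposed to compounds 24 hr at 30 deg C. Growth read by BacTiter-Glo luminescence; rescue of toxicity appears as increased signal.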
LDHA block – blocks human lactate dehydrogenase A | 0.15% of 480,000 active | activity change, % (values are at about 110 or 230 µM) | purified LDHA, NADH/diaphorase-resazurin fluorescence; hits give low values | AID 1347041; in the data active = activity change below about -30%; inconclusive = mostly about -25% to -30%;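 also: plate controls were DMSO wells for no effect and wells without enzyme for full effect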
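Resorufin fluorescence (ex540/em590), read at 0 and 20 min after diaphorase/resazurin addition, reports the NADH left after a 5 min room-temperature reaction of 2 nM human LDH5 with 0.06 mM NADH and 0.2 mM pyruvate.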
Abeta rescue – A-beta toxicity reversal in yeast. 0.063% of 410,000 active. yeast expressing A-beta42, growth rescue, OD600, 48 h; response scale: 0% DMSO, 100% iron-clioquinol control. Potency, µM (doses to about 46.1 µM), usual class: activators; also: potency is read from the fitted curve at half-maximal effect; nearly all actives have a fitted effect of over 55% in size
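Growth rescue measured by 600 nm absorbance after 48 h yeast culture at 30 C with compound. Values normalized between DMSO and an equimolar ferric chloride plus clioquinol control.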
aSyn rescue – inhibitors of alpha-synuclein toxicity in yeast; 0.14% of 370,000 active; Yeast expressing alpha-synuclein, growth rescue, BacTiter-Glo, 24 h; Potency, µM (titrated, usually from 46.1 µM), inactives show top-dose growth rescue (activation), most hits filed as activators; also: potency is read from the fitted curve at half-maximal effect; % of control where 0% means no effect; nearly all actives have a fitted effect of over 65% in size
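Galactose-induced alpha-syn yeast (OD600=0.02, raffinose-pregrown) + pinned cpd, 24 hr, 30 deg C; growth by BacTiter-Glo luminescence. Growth restoration scores as activation.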
Active calls of the source: *; i = inactive; ? = inconclusive; nt = not tested or not shown; [ ] = dose if it differs, or a comment. Sampled rows, rich in hits. Any-hit rate of the full collection: about 1.9%. Unless noted, calls follow the shape of the dose curve; as a rule, active = well fitted curve in the direction sought with a large enough effect; inconclusive = small, poorly fitted or top-dose-only effect, or another doubt; inactive = no such curve, though single readings can be large; an effect the other way counts as inactive or inconclusive.

SMILES | FUS yeast rescue | PTHR1 agonist | TDP-43 yeast inh | LDHA block | Abeta rescue | aSyn rescue
COc1cccc(CNc2nc3cc(-c4cccc(OC)c4)sc3c(=O)n2C)c1 | i | -40.3% | 24.1% | -7.9 | i | 0.4%
CC/C(=N\O)c1cccs1 | nt | nt | nt | -2.3 | nt | nt
COc1ccccc1CCNC(=O)C1CCN(c2nc(Cl)nc3nc[nH]c23)CC1 | nt | nt | nt | -11.3 | nt | nt
O=C(Nc1ccccc1Oc1ccccc1)c1cnccn1 | i | i | 16.0% | -9.0 | i | -7.1%
CCN1C(=O)[C@H]2[C@@H](c3ccc(-c4cccc(Cl)c4)cc3)N[C@@](Cc3ccccc3)(C(=O)OC)[C@H]2C1=O | 14.1µM* | i | 2.8% | 1.6 | i | 16.3%
Cc1ccc(/C(O)=C2\C(=O)C(=O)N(CCc3c[nH]c4ccccc34)C2c2cccnc2)cc1 (stereo not given) | 35.5µM* | -54.4% | -16.6% | -2.2 | i | -1.8%
CC(C)(C)C(=O)Nc1nnc(COc2ccc(Cl)cc2)s1 | i | -11.4% | 11.2µM* | -0.1 | ? | 25.6%
Fc1c(F)c(F)c(CSc2nc3ccccc3[nH]2)c(F)c1F | i | i | 11.2µM* | -5.2 | i | -11.3%
Cc1cccc(Cn2cc(C(=O)c3ccccc3)c(=O)c3cc4c(cc32)OCO4)c1 | i | -15.5% | 35.5µM* | -10.6 | i | nt
Cn1c(=O)c2nc(Cl)c(-c3ccccc3)nc2n(C)c1=O | nt | i | ? | -8.0 | i | -21.4%
CCn1nc(C(=O)Nc2cccc3ccccc23)c(Cl)c1Cl | i | i | 15.8µM* | 6.7 | i | -4.4%
CCOc1cc(-c2ccc(OC(=O)c3ccc(C)cc3)c(OC)c2)cc(=O)c2c(C)oc(C)c12 | ? | -88.6% | 17.8µM* | -0.4 | i | nt
COc1cccc(C(=O)Nc2ccc3oc(-c4ccc(F)cc4)cc(=O)c3c2)c1 | nt | nt | nt | -35.3* | nt | nt
CC(C)n1ncc2c(C(=O)NCCc3ccc(F)cc3)cc(C3CC3)nc21 | i | -37.0% | -13.8% | -0.2 | i | 0.4%
CCN1/C(=C(\O)c2ccccc2)C(=O)c2ccccc2S1(=O)=O | i | -16.5% | ? | -2.1 | i | 3.98µM*
O=C(Oc1ccc(OCc2ccccc2)cc1)c1cnc2ccccc2n1 | nt | nt | nt | 7.0 | nt | nt
Cc1cccc(Nc2nnc(SCC(=O)Nc3ccccc3[N+](=O)[O-])s2)c1C | nt | -5.3% | 12.6µM* | -2.5 | i | 3.1%
Cc1ccc(CNC(=O)CSc2nc3ccccc3o2)cc1 | nt | nt | nt | 3.0 | nt | nt
O=C(CSc1c[nH]c2ccccc12)N1CCCc2ccccc21 | i | -33.3% | 22.4µM* | 3.0 | i | 20.2%
O=Cc1ccc(Oc2ccc([N+](=O)[O-])cc2C(F)(F)F)cc1 | nt | nt | nt | -11.1 | nt | nt
COC(=O)N1C(=O)[C@@](c2ccccc2)(C(C)C)N1C(=O)OC | i | -39.3% | ? | 0.3 | i | -3.5%
CCN1C(C(=O)c2ccccc2)=C(OC(=O)C(C)C)c2ccccc2S1(=O)=O | i | -17.3% | 17.8µM* | 9.3 | i | nt
Cn1c(=O)c2c(nc(Cl)n2CC(=O)c2ccc(Br)cc2)n(C)c1=O | nt | nt | nt | 9.6 | nt | nt
COC(=O)[C@]12C[C@H](CC(=O)NCC34CC5CC(CC(C5)C3)C4)C(=O)N(Cc3cccc4ccccc34)C1=C[C@H](C1CCCC1)O[C@@H]2C | i | nt | nt | nt | nt | nt
O=C(O)c1ccc(C2CCCCC2)cn1 | i | i | 12.6µM* | 8.3 | i | ?
SMILES | FUS yeast rescue | PTHR1 agonist | TDP-43 yeast inh | LDHA block | Abeta rescue | aSyn rescue
COc1ccc(N2Cc3nc(=O)n(CC(=O)NCc4ccccc4)n3C2=O)cc1 | nt | nt | nt | 5.6 | nt | nt
COc1ccc(C(=O)OCc2ncc(-c3ccccc3)o2)c(OC)c1 | nt | nt | nt | -3.8 | nt | nt
CCn1c(NCC(O)c2ccccc2)nc2c1c(=O)n(C)c(=O)n2C (stereo not given) | nt | nt | nt | 4.0 | nt | nt
CCCCOc1ccc(C(=O)NCCS(=O)(=O)N2CCN(c3ccccc3OC)CC2)cc1 | ? | -95.1% | 12.6µM* | -6.4 | ? | nt
O=c1[nH][nH]c2c1[C@H](c1ccc(Cl)cc1)O[C@H](C1CCCC1)C2 | i | -15.4% | 17.8µM* | 1.3 | i | 0.7%
CC(C)(C)n1ncc2c1NC(=O)CC21C(=O)Nc2c(Cl)cccc21 (stereo not given) | nt | nt | nt | 0.3 | nt | nt
COc1ccc(OCC(=O)Nc2cc3c(cc2C(=O)c2ccc(C)cc2)OCCO3)cc1 | nt | nt | nt | -8.7 | nt | nt
CCOC(=O)C1CCCN(C(=S)Nc2ccc(Nc3ccccc3)cc2)C1 (stereo not given) | ? | -9.8% | 22.4µM* | -6.6 | ? | ?
Cc1nnc(NC(=O)c2ccc3ccccc3c2)o1 | i | -24.2%[57.5 µM] | ? | 1.3 | 15.8µM* | ?
Cc1cnc2c(S(=O)(=O)NC3CCN(S(C)(=O)=O)CC3)cccc2c1 | nt | nt | nt | 16.6 | nt | nt
NC(=O)c1cccc(C(=O)NC2CCCc3ccccc32)c1 (stereo not given) | nt | nt | nt | -0.5 | nt | nt
COc1ccccc1CNc1ncnc2c1cnn2-c1ccc(C)cc1 | i | -16.5% | 35.5µM* | -2.8 | i | nt
O=C(c1ccccc1Br)N1CCc2c([nH]c3ccccc23)C1 | i | -0.6% | 17.8µM* | 0.0 | i | ?
O=S(=O)(Nc1cccc2c1CCCC2)c1cccc(C(F)(F)F)c1 | i | i | 25.1µM* | 1.6 | ? | ?
COc1ccc(/C=C2\SC(N3CCCCC3)=NC2=O)cc1OC | i | i | -3.0% | -1.6 | i | 0.7%
Cc1ccc2nc(-c3cccc(Br)c3)c(Cc3cccc(Cl)c3)n2c1 | i | -14.3% | 35.5µM* | -6.1 | i | 1.0%
CCCS(=O)(=O)N1CCN(C(=O)c2ccc(-c3ccccc3)cc2)CC1 | i | -19.3%[57.5 µM] | 17.8µM* | -1.3 | i | ?
CCOC(=O)c1ccc(Oc2nc(NC(C)(C)C)nc(N(C)C)n2)cc1 | i | -23.6%[57.5 µM] | 22.4µM* | -4.8 | i | -14.7%
CN(CC(=O)Nc1cccc(F)c1)C(=O)/C=C/c1cc(Br)ccc1OC(F)F | i | -33.6% | 20µM* | -0.1 | i | 3.6%
CC1(C)CC(=O)c2cc3c(N)c(C#N)sc3nc2C1 | nt | nt | nt | -12.5 | nt | nt
CC(C)(C)OC(=O)COc1ccc2c(-c3ccccc3)cc(=O)oc2c1 | nt | nt | nt | 0.5 | nt | nt
O=C(CSc1ncccn1)N1CCN(C(c2ccccc2)c2ccccc2)CC1 | i | -9.8%[57.5 µM] | 2.9% | -55.5* | i | 3.6%
COc1ccc2oc(C(=O)OC(C)C#N)c(C)c2c1 (stereo not given) | nt | nt | nt | 2.0 | nt | nt
N/C(=N\OC(=O)c1ccc2c(c1)OCO2)c1ccc(Cl)cc1 | i | -22.4% | 3.16µM* | -7.9 | i | -41.2%

High-throughput results deposited in PubChem by National Center for Advancing Translational Sciences (NCATS).
